The supplement of paper PMC6555819

How the values were obtained:
Test in all cases: PBM binding z-score (relative to random genomic background probes); higher = stronger binding; sequences stand for … in GC…GCGATTGACAGCGTAGAATGAAGG
[1] = tested on: PPARg:RXRa DBDmut IVT, anti-RXR (DBD mutation: RXRa K156A/R161A, NR concentration 270 nM, RXRa partner concentration 90 nM)
How it was run: (§1)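 On custom Agilent 4×180K arrays, double-stranded probes with 34-nt variable regions carried direct-repeat seeds, single-nucleotide variants, half-site ablations or random human genomic background. Ligand-free nuclear receptor dimers were applied for 1 h, and binding was read with antibodies against each partner (one per run). Binding z-scores come from regression-normalized fluorescence, with the random background probes as reference.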

[2] = tested on: PPARg:RXRa IVT, anti-PPARg (NR concentration 270 nM, RXRa partner concentration 90 nM)
How it was run: as §1

[3] = tested on: PPARg DBDmut:RXRa IVT, anti-PPARg (DBD mutation: PPARg1 K132A/R137A, NR concentration 270 nM, RXRa partner concentration 90 nM)
How it was run: as §1

[4] = tested on: PPARg DBDmut IVT, anti-PPARg (DBD mutation: PPARg1 K132A/R137A, NR concentration 270 nM)
How it was run: as §1

[5] = tested on: PPARg homodimer (NR concentration 180 nM)
How it was run: as §1

[6] = tested on: PXR:RXRa (NR concentration 270 nM, RXRa partner concentration 90 nM)
How it was run: as §1

[7] = tested on: PXR homodimer (NR concentration 270 nM)
How it was run: as §1

[8] = tested on: RARa homodimer (NR concentration 270 nM)
How it was run: as §1

[9] = tested on: RARb:RXRa (NR concentration 270 nM, RXRa partner concentration 90 nM)
How it was run: as §1

[10] = tested on: RARb homodimer (NR concentration 270 nM)
How it was run: as §1

[11] = tested on: RARg:RXRa (NR concentration 270 nM, RXRa partner concentration 90 nM)
How it was run: as §1

[12] = tested on: RARg homodimer (NR concentration 270 nM)
How it was run: as §1

[13] = tested on: RXRa DBDmut IVT, anti-RXR (DBD mutation: RXRa K156A/R161A, NR concentration 90 nM)
How it was run: as §1

[14] = tested on: THRa:RXRa (NR concentration 90 nM, RXRa partner concentration 90 nM)
How it was run: as §1

[15] = tested on: THRa homodimer (NR concentration 90 nM)
How it was run: as §1

[16] = tested on: VDR homodimer (NR concentration 270 nM)
How it was run: as §1

[17] = tested on: RXRa homodimer (NR concentration 180 nM)
How it was run: as §1

[18] = tested on: VDR:RXRa (NR concentration 270 nM, RXRa partner concentration 90 nM)
How it was run: as §1

| Sequence | PBM binding z-score [1] | PBM binding z-score [2] | PBM binding z-score [3] | PBM binding z-score [4] | PBM binding z-score [5] | PBM binding z-score [6] | PBM binding z-score [7] | PBM binding z-score [8] | PBM binding z-score [9] | PBM binding z-score [10] | PBM binding z-score [11] | PBM binding z-score [12] | PBM binding z-score [13] | PBM binding z-score [14] | PBM binding z-score [15] | PBM binding z-score [16] | PBM binding z-score [17] | PBM binding z-score [18] |
| --- | --- | --- | --- | --- | --- | --- | --- | --- | --- | --- | --- | --- | --- | --- | --- | --- | --- | --- |
| CCAGACAGGTGAAAGGTCACTCAGTCTGGTACGC | 2.78 | 5.19 | 0.814 | 0.242 | 3.92 | 5.74 | 1.88 | 1.75 | 4.91 | 4.99 | 6.66 | 5.89 | 1.18 | 3.75 | 1.02 | 2.37 | – | – |
| CCGACTGGGGCAAAGGTTACCACACTCAGTACGA | 4.8 | 5.98 | 0.442 | 0.282 | 1.18 | 2.44 | -0.0158 | 0.0195 | 2.54 | 2.37 | 3.51 | 1.67 | -0.032 | 1.87 | 0.0247 | 0.177 | 3.69 | – |
| ACTAGTTGTTCAGCTGAGGTCACACACAATTCGG | 0.514 | 2.19 | 0.853 | 0.948 | 2.16 | 4.83 | 1.87 | 1.09 | 3.28 | 4.34 | 3.72 | 3.35 | 1.54 | 4.65 | 5.2 | 2.84 | 4.16 | – |
| AGTCAGAGTTCATCTAGGTAACGTAAGATATGCT | 0.73 | 2.55 | 1.05 | 0.893 | 1.46 | 5.25 | 9.2 | 1.13 | 4.3 | 3.28 | 4.7 | 4.79 | 4.9 | 3.14 | 0.225 | 7.13 | 4.73 | – |
| CGTCCAAGGTCAAGGTGAGTGAAAGAGACTCGAA | 3.35 | 3.92 | 0.375 | 0.105 | 3.6 | 3.6 | 0.642 | 1.04 | 5.22 | 3.64 | 5.92 | 6.65 | 3.37 | 3.8 | 2.86 | 1.94 | 6.02 | – |
| ATACCAAGGTTATCGTGAGGTCGTTGATACTAAC | 0.718 | 1.31 | 1.06 | 0.559 | 1.6 | 4.73 | 2.85 | 1.45 | 2.47 | 2.36 | 4.49 | 2 | 2.26 | 4.2 | 2.91 | 3.67 | 3.2 | – |
| CCGACTGGGTCAAAGGTTACCATACTCAGTACGA | 6.05 | 7.26 | 1.18 | 0.000446 | 1.89 | 5.14 | -0.223 | 0.785 | 4.1 | 3.42 | 5.88 | 4.13 | 1.23 | 3.62 | 0.418 | 0.82 | – | 4.41 |
| ATCGAAAGGTCGTGAGGTGTGTATACAGAAAGGC | 0.0315 | 2.26 | 1.54 | 0.468 | 2.59 | 3.12 | -0.215 | 0.71 | 3.97 | 2.68 | 4.5 | 4.17 | 1.67 | 2.44 | -0.109 | 1.16 | 4.81 | – |
| CGTCAAAGTTCAACTAATGTAACGTAAAGCACGC | 0.546 | 1.56 | 0.963 | 2.3 | 3.42 | 4.97 | 5.1 | 2.42 | 5.23 | 3.96 | 5.66 | 6.9 | 4.76 | 3.31 | 0.305 | 4.13 | 4.75 | – |
| ATCGAAAGGTCGAAGGTCAGTATACCCACCCGAA | 0.724 | 3.24 | 0.938 | 0.568 | 2.47 | 5.13 | 0.812 | 1.68 | 4.54 | 4.11 | 6.01 | 5.42 | 1.78 | 3.31 | 0.706 | 1.51 | – | – |
| GGAACGAGGGCAAAGGTGATAGCATCTGTCGACG | 5.67 | 5.29 | 0.379 | 0.895 | 1.42 | 1.9 | 0.114 | 0.0137 | 2.72 | 1.66 | 3.02 | 1.95 | 2.07 | 1.85 | -0.159 | 1.02 | 3.31 | – |
| CAAACTAGGTCACCGGAAAGTCAAAGTCCGCATG | 8.88 | 9.33 | 3.21 | 3.47 | 2.67 | 2.14 | 0.0377 | 0.631 | 4.72 | 3.86 | 5.17 | 5.86 | 2.01 | 3.54 | 1.8 | 0.741 | 3.89 | – |
| CAAACTAGGTCACAGAGGTCGAAGTCCGTGCGTA | 8.27 | 8.42 | 2.27 | 0.791 | 2.22 | 4.41 | 3.65 | 0.511 | 4.35 | 4.46 | 5.11 | 5.68 | 2.1 | 4.03 | 2 | 3.88 | 4.51 | – |
| CGTCCAAGGTCAGATAGGTCAGTGAATGCCGAGT | 1.9 | 2.41 | -0.168 | 0.165 | 2.95 | 4.33 | 4.32 | 1.22 | 5.1 | 4.84 | 5.45 | 6.04 | 3.06 | 3.73 | 1.92 | 3.28 | 4.4 | – |
| CGTCAAAGTTCAACTAAGGTAACTTAAAGCACGC | 0.256 | 2.36 | 0.726 | 1.28 | 3.17 | 5.71 | 4.62 | 1.76 | 5.39 | 4.27 | 5.75 | 6.52 | 4.71 | 5.38 | 1.52 | 4.08 | 4.83 | – |
| CAAACTAGGTCACCGGAAGGTCAAAGTTCGCATG | 8.66 | 9.06 | 4.1 | 1.26 | 7.21 | 6.49 | 3.62 | 3.06 | 5.44 | 5.7 | 8.56 | 7.83 | 2.41 | 4.59 | 3 | 4.52 | – | – |
